Experimental data taken from PubChem BioAssay AID1022 (Emory University Molecular Libraries Screening Center, 2008).
Among all 220,000 compounds or so, about 3,300 (1.5%) were called active. This excerpt belongs to a sample that is enriched for actives. A number with no mark means an inactive call.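 The calls were made as follows: active = compounds that cut the protein-peptide binding signal by more than 50% relative to plate controls in a single-dose test; inactive = the rest.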

These molecules were tested against Induced myeloid leukemia cell differentiation protein Mcl-1 (Homo sapiens) (UniProt Q07820) (assay: disruptors of Mcl-1 and Noxa BH3 peptide – biochemical, TR-FRET, 1536-well, primary screen (AID 1022;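 also: His-tagged Mcl-1 with rhodamine Noxa BH3 peptide and terbium anti-His antibody; 0% = Mcl-1 plus Noxa peptide wells and 100% = peptide-only wells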)). Details: TR-FRET Mcl-1/Noxa peptide binding, 2 h; at 21.7 µM; hits give high values.
Induced myeloid leukemia cell differentiation protein Mcl-1 (Homo sapiens), sequence (Q07820 whole entry, looked up): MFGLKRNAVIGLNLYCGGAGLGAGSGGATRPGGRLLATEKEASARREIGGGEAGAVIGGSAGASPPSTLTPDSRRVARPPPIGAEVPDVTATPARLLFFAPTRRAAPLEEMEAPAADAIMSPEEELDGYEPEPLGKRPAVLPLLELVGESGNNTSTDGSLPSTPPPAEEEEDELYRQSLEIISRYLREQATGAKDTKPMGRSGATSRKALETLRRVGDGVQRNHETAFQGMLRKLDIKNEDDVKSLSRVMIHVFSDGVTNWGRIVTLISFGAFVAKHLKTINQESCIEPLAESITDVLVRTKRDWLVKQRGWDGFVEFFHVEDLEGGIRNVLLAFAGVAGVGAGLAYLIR

Row | Structure (SMILES) | inhibition
1 | O=C(NCc1cc(C(F)(F)F)cc(C(F)(F)F)c1)C1CC(c2cccc(F)c2)=NO1 (stereo unspecified) | -14.9%
2 | Cc1noc(C)c1S(=O)(=O)Nc1cc(C(F)(F)F)ccc1N1CCOCC1 | -6.09%
3 | CCCCSc1nc2ccccc2[nH]1 | 12.9%
4 | CCOC(=O)C1=NN(c2ccc(Cl)cc2)/C(=C/C2=NCCc3cc(OC)c(OC)cc32)S1 | 1.42%
5 | Cc1ccc(-c2nc(C)sc2CC(=O)O)cc1 | 6.4%
6 | COc1ccc(/C=N/Nc2nc3ccccc3o2)cc1OC | -2.8%
7 | COc1cc(C(CCN2CCN(c3ccccc3)CC2)c2c(OC)cc(OC)c3ccc(=O)oc23)cc(OC)c1OC (stereo unspecified) | 12.8%
8 | O=C(Nc1ccc(S(=O)(=O)N2CCOCC2)cc1)c1ccc2ncsc2c1 | 15.9%
9 | CCCCN1C(=O)/C(=C/C=C2/C=Cc3ccccc3N2CC)SC1=S | 25.9%
10 | O=C(O)CC12CC3CC(C1)CC(n1ncc(NCc4ccc(F)cc4)c(Cl)c1=O)(C3)C2 | 16.2%
11 | CCc1nnc(NC(=O)c2cccc(S(=O)(=O)N(C)c3ccc(OC)cc3)c2)s1 | 10.9%
12 | O=C(Nc1ccc(S(=O)(=O)Nc2nccs2)cc1)c1cc(-c2ccncc2)nc2ccccc12 | 89.7% (active)
13 | CC(C)(C)n1cnnc1Sc1ccc([N+](=O)[O-])cn1 | 2.83%
14 | Cc1ccc(S(=O)(=O)c2ccc(Cl)cc2)cc1S(=O)(=O)NC(C(=O)O)C(C)C (stereo unspecified) | 24%
15 | O=C(C[n+]1ccc2c(c1)nnn2-c1ccccc1)c1ccc(Cl)cc1 | 4.1%
16 | C/C=C/C(=O)Nc1ccc(N2CCN(c3ccc(C(F)(F)F)cn3)CC2)nc1 | 4.65%
17 | CC1CCN(c2ccc([N+](=O)[O-])c(SCCO)c2)CC1 | -16%
18 | CC[C@H]1CN2CCc3cc(OC)c(OC)cc3[C@@H]2C[C@@H]1C[C@H]1NCCc2cc(OC)c(OC)cc21 | 22.4%
19 | COc1ccc(NC(=S)NCC2CCN(c3ccc(OC)cc3)C2)cc1 (stereo unspecified) | 67.3% (active)
20 | CCN(CC)C(=O)CSc1nc2ccccc2o1 | 7.79%
21 | Cc1nc2c(ncn2-c2ccccc2)c(=O)n1NC(=O)CN1CCCC1 | 1.52%
22 | CCN(CC)C(=O)C(=O)Nc1cccc(Br)c1 | -12.2%
23 | CN(C)c1ccc(Nc2c3c4c(cccc4n(C)c2=O)C(=O)c2ccccc2-3)cc1 | 104% (active)
24 | COc1ccc(CC(=O)NCC(=O)N/N=C/c2cc(Br)ccc2OC)cc1 | 0.9%

Row | Structure (SMILES) | inhibition
25 | Cc1cc(C)n(C(=O)c2ccc(S(=O)(=O)N3CCCC3)cc2)n1 | 7.15%
26 | Cc1ccc(C(=O)Cn2cc([N+](=O)[O-])nc2C)cc1 | -26.9%
27 | CCN(/N=C/c1ccc(N(C)C)cc1)c1nc2ccccc2[nH]1 | 81% (active)
28 | Cc1cc(OCCCCOc2ccc(C#N)cc2)ccc1[N+](=O)[O-] | 5.03%
29 | NC(=O)c1ccc(NC(=O)COC(=O)c2ccc([N+](=O)[O-])cc2)cc1 | -10.3%
30 | Cc1ccc(/C=C/C(=O)Nc2ccc([N+](=O)[O-])c(NC(=O)/C=C/c3ccc(C)o3)c2)o1 | 88.8% (active)
31 | CC(=O)NC1C(OCc2ccccc2)OC(COC(C)=O)C(OC(C)=O)C1OC(C)=O (stereo unspecified) | 10.8%
32 | Cc1cc(N2CCN(c3ccc(F)cc3)CC2)n2ncnc2n1 | -1.64%
33 | O=[N+]([O-])c1ccc(N/N=C/c2ccccc2)cc1 | 1.75%
34 | Cc1ccccc1NC(=S)Nc1cccc([N+](=O)[O-])c1 | 11.3%
35 | CCN(/N=C/c1ccccc1)c1cc(=O)n(C)c(=O)[nH]1 | 21%
36 | COC(=O)c1sc(=S)n(-c2ccccc2)c1N | 16.2%
37 | CC1=C/C(=N\S(=O)(=O)c2ccccc2)C(C(C)C)=CC1=O | 17%
38 | N#C/C(=C\N1CCOCC1)S(=O)(=O)c1ccc(Cl)cc1 | -9.31%
39 | Cc1cc(=O)[nH]c(=S)[nH]1 | 4.28%
40 | O=C(CSCC(=O)Nc1cccc([N+](=O)[O-])c1)Nc1ccccc1 | -8.73%
41 | O=C(Cn1nnc(-c2ccccc2)n1)N/N=C/c1ccc(-c2ccc(Cl)cc2)o1 | 54.1% (active)
42 | FC(F)(F)c1cccc(Nc2ncnc3ccccc23)c1 | -37.6%
43 | O=C(NCCc1c[nH]c2ccc(Cl)cc12)c1ccc([N+](=O)[O-])cc1 | 27.8%
44 | Cc1cc(-c2n[nH]c(=S)n2/N=C/c2ccco2)n[nH]1 | 5.82%
45 | CC(C)OP(=O)(OC(C)C)C(Nc1ccccc1)c1cccc([N+](=O)[O-])c1 (stereo unspecified) | 6.5%
46 | O=C(CN1CCN(S(=O)(=O)/C=C/c2ccccc2)CC1)Nc1ccc(N2CCOCC2)cc1 | 9.11%
47 | CC1CCN(Cc2nc(-c3ccc(Cl)cc3)no2)CC1 | 11%
48 | CN1CCN(CCNC(=O)Nc2ccc([N+](=O)[O-])cc2)CC1 | 6.06%

Row | Structure (SMILES) | inhibition
49 | CC/C=C/C(=O)N1CC2(CC(c3cccc(NC(=O)CC)c3)=NO2)C[C@H]1C(N)=O (stereo partly specified) | -7.66%
50 | Cc1c(-c2cccc(Cl)c2)nc2ccccc2c1C(=O)OCC(=O)N(C)C1CCS(=O)(=O)C1 (stereo unspecified) | 13.3%
51 | Cc1ccc(NS(=O)(=O)c2ccc(C)c(NC(=O)COc3ccc4ccccc4c3)c2)c(C)c1 | -15.7%
52 | CN(C)S(=O)(=O)c1ccc(C(=O)NCC(C)(C)N2CCOCC2)cc1 | 7.92%
53 | Cc1ccc(-c2c[n+](CC(=O)Nc3ccccc3)c3n2CCC3)cc1 | -9.73%
54 | Cc1c(C(=O)N/N=C/c2ccccc2)[nH]c2c([N+](=O)[O-])cccc12 | 21%
55 | CCOC(=O)C1(S(=O)(=O)c2ccccc2)CCN(Cc2ccccc2)CC1 | 10.4%
56 | CCN(CCNC(=O)C1=C(C)C(=O)OC12CCC(C)CC2)c1ccccc1 (stereo unspecified) | -5.12%
57 | O=S(=O)(/C=C/c1ccccc1)NCCc1ccccn1 | 70% (active)
58 | O=[N+]([O-])c1cc(S(=O)(=O)Nc2cccc(Cl)c2)ccc1N=Nc1c(O)[nH]c2ccccc12 | 71.3% (active)
59 | C=CCN(c1ccccc1C(=O)NCC(=O)OCC)S(=O)(=O)c1ccc(C)cc1 | 8.19%
60 | CCC(=O)N1CCCc2ccccc21 | -6.7%
61 | Cn1cnc([N+](=O)[O-])c1Sc1n[nH]c(N)n1 | 3.28%
62 | CCOC(=O)Cn1c(N)c(C(=O)OC)sc1=S | 5.93%
63 | O=C(NCCN1CCOCC1)c1ccc2c(c1)N(Cc1ccc(Cl)cc1)CCS2 | 16.4%
64 | Clc1ccccc1CSc1nnc(-c2ccco2)c(-c2ccco2)n1 | 109% (active)
65 | COC(=O)/C=C\C(=O)Nc1cccc([N+](=O)[O-])c1 | 64.5% (active)
66 | CN=c1scc(-c2cc(OC)ccc2OC)n1/N=C/c1c(C)[nH]c2ccccc12 | 56.7% (active)
67 | CN1CCN(c2ccc(S(=O)(=O)Nc3ccccc3)cc2[N+](=O)[O-])CC1 | -7.35%
68 | Cc1ccc(-c2ccc(/C=C(\C#N)C(N)=S)o2)c([N+](=O)[O-])c1 | 58.2% (active)
69 | Cc1nnc(Nc2ccccc2F)s1 | -14.1%
70 | CN(C)c1cc(-c2ccc(F)cc2)oc(=O)c1Cl | 11.2%
71 | CC1CN(c2nc(Nc3ccccc3)nc(N)c2[N+](=O)[O-])CC(C)O1 (stereo unspecified) | -24.5%
72 | COc1ccc(OC)c(C(=O)c2ccc(Cl)cc2)c1 | 6.99%

Row | Structure (SMILES) | inhibition
73 | CCNc1nc(-c2cc3ccccc3o2)cs1 | 37.2%
74 | COc1ccc(Nc2cc(Cl)ccc2C(=O)O)cn1 | 11%
75 | S=c1[nH]nc(-c2cc(-c3ccccc3)n[nH]2)n1/N=C/c1c2ccccc2cc2ccccc12 | 79.6% (active)
76 | CCOc1ccc(NC(=S)NC(=O)/C=C/c2ccc(OC)cc2)c([N+](=O)[O-])c1 | 63.1% (active)
77 | O=C1Oc2ccccc2C(=O)/C1=C/c1ccccc1O | 81.4% (active)
78 | Cc1nnc(SC(C(=O)c2ccccc2)c2ccccc2)[nH]c1=O (stereo unspecified) | -5.97%
79 | CC(=O)Nc1cccc(/C(C)=N/NC(=O)c2ccccc2Cl)c1 | 12.1%
80 | COc1cc(/C=N/Nc2nn3cnnc3c3ccccc23)cc(OC)c1OC | 52.5% (active)
81 | CCc1ccc(NC(=O)Cn2nc(C)c([N+](=O)[O-])c2C)cc1 | 3.69%
82 | O=C(OCC1O[C@@H](OC(=O)c2cc(O)c(O)c(O)c2)[C@@H](OC(=O)c2cc(O)c(O)c(O)c2)[C@@H](OC(=O)c2cc(O)c(O)c(O)c2)[C@@H]1OC(=O)c1cc(O)c(O)c(O)c1)c1cc(O)c(O)c(O)c1 (stereo partly specified) | 114% (active)
83 | CN(C)/C=C(/C(=O)c1ccc(Cl)c(Cl)c1)c1nnnn1-c1ccccc1 | -12.2%
84 | Cc1ccc2cc(/C=N/NC(=O)[C@@H]3CCCN3)c(Cl)nc2c1 | 5.95%
85 | Cc1ccc(N2C(=O)CC(Nc3cccc4ccccc34)C2=O)cc1 (stereo unspecified) | -23%
86 | CCOC(=O)c1sc2nc(C)[nH]c(=O)c2c1C | -7.23%
87 | Cn1nccc1NC(=O)Nc1ccc(OC(F)(F)F)cc1 | -2.66%
88 | COc1cc(OC)cc(C(=O)OCC(=O)Nc2ccc(F)cc2F)c1 | 2.79%
89 | O=C(Nc1ccc(N2CCOCC2)nc1)c1c(F)cccc1F | 25.6%
90 | COc1ccc(CS(=O)/C(Cl)=C(/Cl)C(=O)Nc2ccc(OC)nc2)cc1 (stereo unspecified) | 43.3%
91 | O=S(=O)(c1ccc(F)cc1)N1CC=C(c2ccccc2)CC1 | -8.68%
92 | COc1cc(/C=N\Nc2nc(-c3cccs3)c(NC(C)=O)s2)ccc1O | 95.2% (active)
93 | O=C(Cn1nnc(N2CCCCC2)n1)c1ccc(Cl)c(Cl)c1 | 13.1%
94 | O=C(O)COCC(=O)NCc1csc2ccc(Cl)cc12 | 11.9%
95 | Clc1cccc(-c2nc3nc4ccccc4nc3n2Cc2ccco2)c1 | 4.89%
96 | COc1ccc(N2C(=O)c3ccccc3NC2c2ccc(OC)c(CN3CCOCC3)c2)cc1 (stereo unspecified) | 7.79%
